Shown are actives, neighbours in structure and some others; about 10% of the full set was active somewhere.
Lamin A splicing = changes lamin A minigene splicing in HeLa cells; HeLa LMNA splicing GFP/RFP minigene ratio, 48 h; Potency, µM (doses to about 46.1 µM), for the others: top-dose ratio change, negative = inhibition, most hits filed as inhibitors; actives 0.01% (n = 200,000); active = well fitted inhibition curve with a large enough effect in the signal ratio, with a control signal flat, not every such curve was filed as active; inconclusive = small, poorly fitted or top-dose-only effect, or effect the other way, or a change in a side signal; the % refers to the signal ratio; note: potency is the fitted concentration of half-maximal effect
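S3 HeLa cells stably expressing lamin A-EGFP splicing minigene plus DsRed2, 600 cells/well, 48 h compound exposure at 37C. Laser-scanning cytometry; analysed as GFP (500-530 nm)/RFP (575-640 nm) total intensity ratio; 0.5% DMSO vehicle.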
ALOX12 inhib = inhibitors of human 12-lipoxygenase (ALOX12); purified 12-hLO, xylenol orange hydroperoxide absorbance; Potency, µM (doses to about 57.1 µM), for inactives: top-dose activity change, negative = inhibition, most hits filed as inhibitors; actives 0.12% (n = 150,000); active = well fitted inhibition curve with a large enough effect; inconclusive = small, poorly fitted or top-dose-only effect; note: potency is the fitted concentration of half-maximal effect; nearly all actives have a fitted effect of over 55% in size
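Hydroperoxide formation by human 12-lipoxygenase from 40 uM arachidonic acid was followed colorimetrically via ferric-xylenol orange complex, using the 573/405 nm absorbance ratio. Enzyme concentration was 150 nM, with 30 min reaction at room temperature.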
HPGD block = blocks human HPGD enzyme activity; purified HPGD, NADH fluorescence kinetic, PGE2 substrate; actives 4.3% (n = 150,000); P15428; AID 894; Potency, µM, inactives show top-dose activity change, negative = inhibition, actives largely listed as inhibitors; note: potency is the fitted concentration of half-maximal effect
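NADH formation kinetics: reaction with 30 uM PGE2 and 1 mM NAD+ (final), 20 nM enzyme, Tris-HCl pH 8 with Tween 20, after 15 min compound preincubation at room temperature. Fluorescence change, last versus first of five reads.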
ALDH1A1 block = inhibitors of human aldehyde dehydrogenase 1A1 | actives 7.3% (n = 220,000) | P00352 | Purified ALDH1A1, NADH fluorescence, propionaldehyde substrate | AID 1030 | Potency, µM (highest dose often 75.3 µM), for inactives: top-dose activity, negative = inhibition, actives largely listed as inhibitors;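 note: potency is the fitted concentration of half-maximal effect; plate controls were no enzyme wells and a reference inhibitor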
Target sequence (P00352 whole entry, looked up): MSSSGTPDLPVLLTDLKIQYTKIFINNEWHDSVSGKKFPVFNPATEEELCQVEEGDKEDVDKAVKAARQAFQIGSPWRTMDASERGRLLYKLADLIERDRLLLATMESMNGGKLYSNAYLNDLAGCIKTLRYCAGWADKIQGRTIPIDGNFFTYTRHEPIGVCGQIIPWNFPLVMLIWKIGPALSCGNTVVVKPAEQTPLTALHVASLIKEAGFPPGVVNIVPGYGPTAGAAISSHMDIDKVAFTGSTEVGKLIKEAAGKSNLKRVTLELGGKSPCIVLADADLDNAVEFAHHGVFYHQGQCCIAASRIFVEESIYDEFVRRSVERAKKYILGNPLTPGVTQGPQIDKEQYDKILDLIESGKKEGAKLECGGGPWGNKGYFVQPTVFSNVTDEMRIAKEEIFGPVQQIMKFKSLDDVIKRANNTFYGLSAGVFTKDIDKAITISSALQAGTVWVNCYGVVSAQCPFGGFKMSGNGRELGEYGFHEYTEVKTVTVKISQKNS
PNC inhibitor = blocks assembly of the perinucleolar compartment. PC3M PTB-GFP, PNC prevalence imaging, 16 h; stronger effect = lower value. activity change (PNC), negative = inhibition, % at 10 µM. actives 3.1% (n = 140,000);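 active = readout at or below -70, meaning at least 70% loss of cells showing the perinucleolar compartment, a nuclear body marking cancer cells; inconclusive = readout between -30 and a set limit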;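 note: plate controls were DMSO wells for no effect and camptothecin positive control wells for full effect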
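Compounds are pinned in duplicate onto adhered PC3M cells stably expressing GFP-tagged PTB and incubated 16 h at 37 C. Cells are then fixed, nuclei stained with Hoechst, and PNC-positive cells counted.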
Numbers without * were called inactive; ? = inconclusive; . = not tested or not shown; ! = repeats disagree; [ ] = dose if it differs, or a comment. Unless noted, calls come from the whole dose curve; as a rule, active = well fitted inhibition curve with a large enough effect (not every such curve was filed as active); inconclusive = small, poorly fitted or top-dose-only effect, or another doubt; inactive = no such curve, though single readings can be large or run the other way. Unless noted, % is set by controls: 0 for no effect and ±100 for the full control effect.

SMILES	Lamin A splicing	ALOX12 inhib	HPGD block	ALDH1A1 block	PNC inhibitor
COCC(O)CSc1c([N+](=O)[O-])nc(C)n1Cc1ccc(OC)c([N+](=O)[O-])c1 (stereo unspecified)	-7.2%	4.1%	-4.4%	25.1µM*	?
CN1CCc2nc(SCC(=O)Nc3ccc(OC(F)(F)F)cc3)c(C#N)c(-c3cccs3)c2C1	?	-5.2%	-23.8%	3.16µM*	-1.6
O=C(NCCC1=CCCCC1)C1CCN(C(=O)Cc2ccccc2)CC1	?	.	.	5.01µM*	.
COc1ccccc1-n1cnnc1SCC(=O)Nc1cc(C)on1	.	.	.	5.01µM*	.
COCCCNC(=O)C1CCC(Cn2c(=O)c3sccc3n(C)c2=O)CC1 (stereo unspecified)	5.0%[46 µM]	.	.	.	.
COc1cccc(C2CC(=O)N3CN(c4cccc(Cl)c4C)CSC3=C2C#N)c1OC (stereo unspecified)	1.0%	?	7.94µM*	3.16µM*	?
COC(=O)N[C@H](c1ccccc1)[C@@]1(C)C[C@@H]1[C@@H](C)C(=O)Nc1ccc2ccccc2c1	.	?	-23.4%	7.94µM*	.
COc1ccc(NCC(=O)n2c(C)c(C)c3ccccc32)cc1	.	.	.	7.94µM*	.
COc1ccc2cc(CN(CC3CCCO3)S(=O)(=O)c3ccc(C(C)=O)cc3)c(=O)[nH]c2c1 (stereo unspecified)	5.2%	-5.4%	-11.6%	?	29.5
O=C(NCc1n[nH]c(=S)n1-c1ccc(F)cc1)c1ccc(S(=O)(=O)N2CCCC2)cc1	13.2%	-0.3%	-25.9%	15.8µM*	?
CCOC(=O)c1c(NC(=O)c2ccco2)sc(C(=O)N2CCCC2)c1C	2.0%	2.5%	14.1µM*	?	20.3
Cc1cccc(C(=O)Nc2ccccc2OCc2cc(=O)n3cc(C)ccc3n2)c1	-23.8%[46 µM]	.	.	.	.
CCOC(=O)c1c(NC(=O)C(C)N2CCN(C(=O)c3ccco3)CC2)sc2c1CCCC2 (stereo unspecified)	-27.9%	-7.3%	?	22.4µM*	-21.5
O=C(CN1C(=O)CCC1=O)NCC12CC3CC(CC(C3)C1)C2	?	-5.1%	-5.2%	1.12µM*	22.3
COc1ccc2cc(CN(CC3CCCO3)C(=S)Nc3ccccc3)c(=O)[nH]c2c1 (stereo unspecified)	?	.	.	7.08µM*	.
CN(C)c1ccc(-c2nc(Nc3ccncc3)c3ccccc3n2)cc1	?	-15.8%	?	-5.0%	.
CCOc1ccc(C(=O)NCC(c2ccco2)S(=O)(=O)c2ccc(C)cc2)cc1 (stereo unspecified)	5.1%[46 µM]	.	.	.	.
CC(=O)Nc1nonc1-c1nnc(SCC(=O)Nc2ccc(F)cc2F)n1-c1ccccc1	-6.6%[46 µM]	.	.	.	.
Fc1ccc(N2CCN(C(=S)NCC3CCCO3)CC2)cc1 (stereo unspecified)	?	.	.	-7.2%	.
c1ccc(-c2csc(NNC3=NCCCCC3)n2)cc1	-1.3%	?	?	31.6µM*	-22.7
Cc1cccc(CC(=O)Nc2cc(C)c3c(=O)oc4ccccc4c3n2)c1	-3.1%	-4.6%	-20.6%	-5.7%	-27.8
COc1ccccc1NC(=O)c1sc2nc(-c3cc4cc(Cl)ccc4oc3=O)[nH]c(=O)c2c1C	16.3%[46 µM]	.	.	.	.
COc1ccc(OC)c(NC(=O)NCCc2cccc(Cl)c2)c1	.	.	.	-8.8%	.
Cc1ccc(NC(=O)Nc2cc(Cl)ccc2C2COC(=O)C2=N)cc1 (stereo unspecified)	.	.	.	7.51µM*	.
O=C(c1ccco1)N1CCC2(CCCN(c3cccc(-c4ccccc4)c3)C2)CC1	.	-4.2%	-7.2%	25.1µM*	.
SMILES	Lamin A splicing	ALOX12 inhib	HPGD block	ALDH1A1 block	PNC inhibitor
O=C(NCc1ccco1)c1ccc2c(c1)C(=O)N(C1CCCCC1)C2=O	9.4%	2.9%	-4.0%	?	20.5
COc1cccc(OC)c1C(=O)Nc1nnc(-c2cccs2)s1	1.6%[46 µM]	.	.	7.94µM*	.
Cc1ccc(NC(=O)N2CCC(c3nc4c(nnn4Cc4cccc(Cl)c4)c(=O)[nH]3)CC2)cc1	?	-13.8%	2µM*	-16.9%	?
Cc1ccc(C(C)n2cc(C(=O)NCc3cccnc3)nn2)cc1 (stereo unspecified)	4.4%	-2.0%	-4.7%	11.2µM*	19.2
CC(C)OC(=O)c1cccnc1SCC(=O)Nc1ccc(C(F)(F)F)cc1Cl	2.0%[46 µM]	.	.	.	.
Cc1ccccc1NS(=O)(=O)c1ccc(F)cc1	1.4%	-0.6%	1.9%	3.4%	-97.4*

High-throughput results as filed in PubChem.
